Laboratory results taken from article PMC4336329 (PLoS ONE, 2015).
Out of some 310,000 compounds screened, about 14,000 (4.5%) showed an effect of 50% or more. The effect is printed as a negative number. The full list was thinned out, with strong results kept by preference.

molecular target: human ether-à-go-go-related gene (hERG) potassium channel (human, UniProt Q12809); assay: primary screen, population patch clamp on CHO cells stably expressing hERG; higher = less effect of the substance
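Also: peak tail current of the secondary pulse compared with the same well before compound.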

human ether-à-go-go-related gene (hERG) potassium channel, sequence (Q12809 whole entry, looked up): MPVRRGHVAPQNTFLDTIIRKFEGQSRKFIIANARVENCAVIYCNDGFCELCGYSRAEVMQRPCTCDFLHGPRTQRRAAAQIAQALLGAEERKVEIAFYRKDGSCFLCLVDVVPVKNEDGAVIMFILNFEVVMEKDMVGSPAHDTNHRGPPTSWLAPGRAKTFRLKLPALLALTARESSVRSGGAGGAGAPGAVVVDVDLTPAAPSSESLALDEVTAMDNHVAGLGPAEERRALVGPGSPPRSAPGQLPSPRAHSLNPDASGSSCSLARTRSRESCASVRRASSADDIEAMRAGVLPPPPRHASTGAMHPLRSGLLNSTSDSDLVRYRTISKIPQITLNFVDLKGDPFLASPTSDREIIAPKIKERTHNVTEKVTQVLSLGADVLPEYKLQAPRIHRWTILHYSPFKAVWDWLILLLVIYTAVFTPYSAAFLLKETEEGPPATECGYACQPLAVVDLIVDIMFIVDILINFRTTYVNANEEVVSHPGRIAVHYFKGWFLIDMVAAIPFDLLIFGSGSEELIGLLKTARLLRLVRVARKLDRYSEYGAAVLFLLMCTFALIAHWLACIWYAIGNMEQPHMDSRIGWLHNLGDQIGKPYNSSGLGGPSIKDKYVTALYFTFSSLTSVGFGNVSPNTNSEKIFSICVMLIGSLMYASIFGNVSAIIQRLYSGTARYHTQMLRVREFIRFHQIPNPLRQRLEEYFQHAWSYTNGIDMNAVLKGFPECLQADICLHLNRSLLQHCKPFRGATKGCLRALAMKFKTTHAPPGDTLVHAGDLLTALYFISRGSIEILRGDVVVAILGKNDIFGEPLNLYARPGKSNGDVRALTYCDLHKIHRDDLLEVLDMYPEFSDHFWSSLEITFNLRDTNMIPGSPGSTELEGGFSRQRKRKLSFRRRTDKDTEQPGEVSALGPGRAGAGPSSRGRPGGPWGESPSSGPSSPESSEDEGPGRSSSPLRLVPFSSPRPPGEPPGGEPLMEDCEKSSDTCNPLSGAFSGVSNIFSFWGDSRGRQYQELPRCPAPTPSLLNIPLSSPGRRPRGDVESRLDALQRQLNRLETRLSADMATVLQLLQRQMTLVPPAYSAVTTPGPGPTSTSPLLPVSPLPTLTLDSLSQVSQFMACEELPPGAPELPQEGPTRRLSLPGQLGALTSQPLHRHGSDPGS

SMILES	hERG current change (%, negative = inhibition) at 10uM [%]
O=C(c1ccc(NC2=NC3CS(=O)(=O)CC3S2)cc1)N1CCN(c2ccc([N+](=O)[O-])cc2)CC1 (stereo not drawn)	-4.75
O=C(NCCNC(=O)c1ccc([N+](=O)[O-])cc1)c1ccncc1	12
CC(C)N(CCNC(=O)c1oc(=O)c2ccccc2c1-c1ccccc1)Cc1ccco1	-67.9
CCOc1ccc(N(CC(=O)Nc2c(C)n(C)n(-c3ccccc3)c2=O)S(=O)(=O)c2ccc(F)cc2)cc1	-17.6
CC1CCN(C(C)C(=O)Nc2ccccc2-c2ccccc2)CC1.O=C(O)C(=O)O (stereo not drawn)	-15.4
CCOC(=O)N1CCN(CCC(=O)c2ccc(Br)cc2)CC1.Cl	-64.6
NC(=O)c1ccc(NC(=O)CSc2nnc(C3CCCCC3)n2N)cc1	18
O=C(O)c1ccc(Cn2cnc3scc(-c4ccccc4)c3c2=O)cc1	20.8
O=C(CSc1ccc(-c2ccco2)nn1)Nc1ccccc1F	-43.4
Nc1ccc(C(=O)OCc2ccncc2)cc1[N+](=O)[O-]	-28.7
Cc1ccc(NC2=Nc3ccccc3CC2)cc1	-18.2
CC(C)Cc1nnc(NC(=O)CCC(=O)NC2CCCCCC2)s1	-48.6
COc1ccc(OCC(=O)Nc2ccccc2O)cc1	-12.5
O=C(OCCN(CCOC(=O)c1ccncc1)S(=O)(=O)c1cccs1)c1ccncc1	-77.3
COc1ccc(CCNC(=O)CCc2nc3sc4c(c3c(=O)[nH]2)CCCC4)cc1	9.78
COC(=O)N/N=C/c1cn(CCCOc2ccccc2)c2ccccc12	-4.14
CN(C/N=C(\N)N[N+](=O)[O-])S(=O)(=O)c1ccccc1	19.4
CC(=O)c1cc(C(=O)Nc2ccc3ccccc3c2)c(C)o1	13.8
O=C(CSc1ccccc1)OCC(=O)N1CCN(C(=O)c2ccco2)CC1	-27
O=C(c1ccc2nc(-c3ccco3)c(-c3ccco3)nc2c1)N1CCN(c2ccccc2)CC1	-15.4
CC(C)(C)c1ccc(C(=O)N2CCC(C(=O)NCC3CCCO3)CC2)cc1 (stereo not drawn)	-23.6
CCNC(=S)NC1CC2CCCC(C1)N2CCc1ccccc1 (stereo not drawn)	-48.7
COc1ccc(OC)c(Nc2cc(C)nc3ccccc23)c1	-57.6
CCOn1c(=O)c(-c2ccccc2)[n+]([O-])c2ccccc21	1.67
